This is part of a sample that, as a whole, favours compounds with a hit. Of some 83,000 tested, about 20% had one in any assay.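 Note: values are percent growth. 100 is the growth of untreated cells, values between 100 and 0 indicate rising inhibition; between -100 and 0 indicates cell death.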 Values without a mark were called inactive. Active and inactive are the calls of the source. How the source made its calls: active means growth percent below 10; inactive means the rest.

Holding throughout (experiment): NCI-60 one-dose screen, 48 h (100 = growth as untreated, 0 = no growth, -100 = all killed)
One test concerns NCI-H23 lung. Conditions: 10 µM unless noted.
The next test has as its system NCI-H226 lung. Conditions: 10 µM unless noted.
The test system of a further test is MDA-MB-231 breast. Conditions: 10 µM unless noted.
In the next test the test system is SF-268 CNS. Conditions: 10 µM unless noted.
The subject of a further test is SF-539 CNS. Conditions: 10 µM unless noted.
Another test has as its system HCT-15 colon. Conditions: 10 µM.
The next test deals with HT29 colon. Conditions: 10 µM unless noted.
For a further test, the system named is PC-3 prostate. Conditions: 10 µM unless noted.
In another test the test system is SK-MEL-5 melanoma. Conditions: 10 µM unless noted.
The subject of a further test is UACC-62 melanoma. Conditions: 10 µM unless noted.
The next test concerns SK-MEL-28 melanoma. Conditions: 10 µM unless noted.
In another test the test system is SN12C renal. Conditions: 10 µM unless noted.
A further test concerns ACHN renal. Conditions: 10 µM unless noted.
The test system of another test is OVCAR-8 ovarian. Conditions: 10 µM unless noted.
Another test relates to OVCAR-3 ovarian. Conditions: 10 µM unless noted.
Another test has as its system NCI/ADR-RES ovarian. Conditions: 10 µM unless noted.
For the next test, the system named is MDA-MB-435 melanoma. Conditions: 10 µM unless noted.
The subject of a further test is MCF7 breast. Conditions: 10 µM unless noted.
The next test relates to KM12 colon. Conditions: 10 µM unless noted.
Another test has as its system SNB-75 CNS. Conditions: 10 µM unless noted.

As for `Cc1cccc(N(C)c2cccc3c2C(=O)[Se]C3)c1C`, the growth in the test with NCI-H23 lung was 31.2%; with NCI-H226 lung, 36.6%; in the test on MDA-MB-231 breast it was 53.6%; with SF-268 CNS, 52.4%; in the test with SF-539 CNS, 56.4%; in the test on HCT-15 colon, 31.6%. Moreover, the growth with HT29 colon was 9.4% (active); in the test with PC-3 prostate, 66.7%; in the test on SK-MEL-5 melanoma, 66%; with UACC-62 melanoma, 64.6%; in the test on SK-MEL-28 melanoma it was 75.6%; in the test on SN12C renal, 84.8%. In addition, the growth is 54% in the test on ACHN renal; 20.2% in the test on OVCAR-8 ovarian; 66.3% with OVCAR-3 ovarian; 13.6% with NCI/ADR-RES ovarian; 78% in the test with MDA-MB-435 melanoma; 49.6% with MCF7 breast. For the same compound, the growth in the test on KM12 colon is 14.6%.

As for `ClCCN(CCCl)C(c1ccccc1)c1ccc(Cl)cc1` (stereo unspecified), the growth was 77.3% in the test with NCI-H23 lung; 75.4% in the test on NCI-H226 lung; 75.7% in the test on MDA-MB-231 breast; 61.5% in the test on SF-268 CNS; 71.7% with SF-539 CNS; 82.9% in the test with HCT-15 colon. Further, the growth is 63% in the test with HT29 colon; 81.8% in the test on SNB-75 CNS; 52% in the test on PC-3 prostate; 54.9% in the test with SK-MEL-5 melanoma; 63.8% with UACC-62 melanoma; 102% in the test with SK-MEL-28 melanoma. Moreover, the growth was 41.1% in the test with SN12C renal; 28.9% with ACHN renal; 77.7% in the test on OVCAR-8 ovarian; 91.9% in the test on OVCAR-3 ovarian; 79% in the test on NCI/ADR-RES ovarian; 88% in the test with MDA-MB-435 melanoma. Further, the growth in the test with KM12 colon was 89.5%.

On to `Cc1cccc(N=C2c3cc([N+](=O)[O-])ccc3-c3c2cc([N+](=O)[O-])cc3[N+](=O)[O-])c1`, for which the growth with NCI-H23 lung was 56.5%; in the test on NCI-H226 lung, 80.1%; in the test on MDA-MB-231 breast it was 60.2%; with SF-268 CNS, 58.7%; with SF-539 CNS it was 97.7%; in the test with HCT-15 colon, 34.2%. Further, the growth with HT29 colon is 21.3%; with SNB-75 CNS it was 84.4%; in the test on PC-3 prostate, 16.8%; in the test on SK-MEL-5 melanoma, 71%; in the test with UACC-62 melanoma it was 77.5%; with SK-MEL-28 melanoma, 97.2%. Also, the growth was 26.4% in the test with SN12C renal; 59.3% with ACHN renal; 64.5% with OVCAR-8 ovarian; 50.4% in the test on OVCAR-3 ovarian; 56.5% with NCI/ADR-RES ovarian; 45% in the test on MDA-MB-435 melanoma. Also, the growth in the test on MCF7 breast is 21.3%; in the test with KM12 colon, 52.4%.

`NC(=O)SCC(=O)Nc1ccc([As](=O)(O)O)cc1`: the growth in the test with NCI-H23 lung was 86.1%; in the test on NCI-H226 lung, 111%; in the test on MDA-MB-231 breast, 90.8%; with SF-268 CNS, 100%; in the test with SF-539 CNS, 83.8%; in the test with HCT-15 colon, 81.5%. Besides, the growth is 93.7% in the test with HT29 colon; 96.6% in the test on SNB-75 CNS; 77.8% with PC-3 prostate; 102% in the test on SK-MEL-5 melanoma; 97.3% with UACC-62 melanoma; 101% in the test with SK-MEL-28 melanoma. Also, the growth is 89.8% with SN12C renal; 100% in the test with ACHN renal; 83.4% in the test with OVCAR-8 ovarian; 103% in the test on OVCAR-3 ovarian; 86.4% with NCI/ADR-RES ovarian; 98.5% in the test with MDA-MB-435 melanoma. In addition, the growth in the test with MCF7 breast was 75.3%; in the test with KM12 colon, 97.6%.

As to `Nc1c(Br)cc([N+](=O)[O-])cc1[N+](=O)[O-]`, the growth was 98.4% in the test on NCI-H23 lung; 92.9% with NCI-H226 lung; 105% in the test with MDA-MB-231 breast; 97.7% with SF-268 CNS; 110% in the test with SF-539 CNS; 114% in the test on HCT-15 colon. For the same compound, the growth was 103% in the test with HT29 colon; 99.2% in the test with SNB-75 CNS; 102% in the test on PC-3 prostate; 101% in the test with UACC-62 melanoma; 116% in the test with SK-MEL-28 melanoma; 104% with SN12C renal. For the same compound, the growth with ACHN renal was 125%; with OVCAR-8 ovarian, 98%; in the test on OVCAR-3 ovarian, 108%; with NCI/ADR-RES ovarian, 105%; in the test on MDA-MB-435 melanoma, 112%; in the test on MCF7 breast, 103%. Moreover, the growth in the test on KM12 colon was 105%.

On to `CCC(CC)(c1ccccc1)C(OC(N)=O)c1ccccc1` (stereo unspecified), for which the growth with NCI-H23 lung was 79.9%; in the test on NCI-H226 lung, 81.8%; in the test on MDA-MB-231 breast, 94.7%; with SF-268 CNS, 93.9%; in the test on SF-539 CNS, 103%; with HCT-15 colon, 80%. For the same compound, the growth in the test with HT29 colon is 87.7%; in the test on SNB-75 CNS it was 74.8%; in the test with PC-3 prostate, 72.3%; in the test with SK-MEL-5 melanoma, 89.5%; in the test on SK-MEL-28 melanoma, 85.4%; with SN12C renal, 81.8%. In addition, the growth in the test with ACHN renal was 87.4%; with OVCAR-8 ovarian, 92.5%; with OVCAR-3 ovarian, 89%; with NCI/ADR-RES ovarian, 79.9%; in the test with MDA-MB-435 melanoma, 50.6%; with MCF7 breast, 81.9%. Further, the growth in the test with KM12 colon was 83.8%.

With `C=CCC1(CC)C(=O)NC(=S)NC1=O`, the growth with NCI-H23 lung is 100%; in the test on NCI-H226 lung it was 104%; in the test with MDA-MB-231 breast, 109%; in the test with SF-268 CNS it was 101%; in the test on SF-539 CNS, 98.3%; in the test on HCT-15 colon, 99.9%. Besides, the growth in the test on HT29 colon is 98%; in the test with SNB-75 CNS, 104%; with PC-3 prostate it was 96.8%; in the test with SK-MEL-5 melanoma, 95.7%; with UACC-62 melanoma, 101%; with SK-MEL-28 melanoma, 116%. The growth is 93.4% in the test with SN12C renal; 101% in the test with ACHN renal; 100% in the test with OVCAR-8 ovarian; 105% with OVCAR-3 ovarian; 104% with NCI/ADR-RES ovarian; 103% in the test on MDA-MB-435 melanoma. Also, the growth in the test with MCF7 breast was 103%; with KM12 colon, 101%.

As for `COc1ccc(OC)c(/C=C(/C)[N+](=O)[O-])c1`, the growth was 53.8% in the test with NCI-H23 lung; 94.3% in the test on NCI-H226 lung; 68.4% in the test on MDA-MB-231 breast; 65.3% in the test with SF-268 CNS; 84.4% with SF-539 CNS; -33.1% (active) with HCT-15 colon. The growth in the test on HT29 colon is -29% (active); with SNB-75 CNS, 77.2%; with PC-3 prostate, 52.6%; with SK-MEL-5 melanoma it was 64.6%; in the test on UACC-62 melanoma, 63.4%; in the test with SK-MEL-28 melanoma, 74.7%. For the same compound, the growth in the test on SN12C renal is 32.3%; with ACHN renal, -27.7% (active); in the test with OVCAR-8 ovarian, 13.1%; in the test on OVCAR-3 ovarian, -11.3% (active); in the test with NCI/ADR-RES ovarian it was 81.1%; in the test on MDA-MB-435 melanoma, 23.1%. Further, the values for the growth with MCF7 breast and in the test with KM12 colon were 6.58% (active) and 26.5%, respectively.

The record behind these values is PubChem BioAssay (NCI).
